Data published in PubChem BioAssay AID2537 (National Center for Advancing Translational Sciences (NCATS), 2010).
Results filed as inconclusive are left out. A call without a number means that no potency is given here. Activity calls are given as the source filed them. Calls follow the shape of the dose curve; as a rule, active = well fitted inhibition curve with a large enough effect; inconclusive = small, poorly fitted or top-dose-only effect; inactive = no such curve, though single readings can be large or run the other way.

target: Polyunsaturated fatty acid lipoxygenase ALOX15B (Homo sapiens) (UniProt O15296); assay: Confirmation qHTS Assay for Inhibitors of 15-hLO-2 (15-human lipoxygenase 2); settings: purified 15hLO-2, xylenol orange hydroperoxide absorbance; series mostly up to 57.1 µM
Experimental: Human lipoxygenase 15hLO-2 is a member of the closely related lipoxygenase family of enzymes which catalyze the site-specific oxidation of arachidonic acid to various hormone precursor molecules and as such is a candidate for drug development in a variety of disease areas, such as cancer and inflammation. Inhibition of 15hLO-2 activity was screened by utilizing arachidonic acid as a substrate. The extent of hydroperoxide product formation was measured by a secondary chromogenic reaction in which xylenol orange (XO, Sigma-Aldrich, cat. number 39,818-7) reacts with the ferric ions produced from the reaction between the hydroperoxide and ferrous ions. The Fe(III)-XO complex is characterized with red-shifted absorbance at 560 nm. A purified preparation of human 15hLO-2 was supplied by Professor Ted Holman, University of California, Santa Cruz. NIH Molecular Libraries Screening Centers Network [MLSCN] NIH Chemical Genomics Center [NCGC] MLSCN Grant: MH081283-01A1 PI Name: Holman, T.R., University of California, Santa Cruz
Assay Protocol: Buffer: 25 mM Hepes pH 7.5, 0.01% Triton X-100. Reagents/Controls: Buffer in columns 3 and 4 as negative control (no enzyme). Substrate solution: 45 uM arachidonic acid (Sigma-Aldrich, St. Louis, MO) final concentration dispensed throughout the plate. Enzyme: 50 nM 15hLO-2 final concentration in columns 1, 2, 5-48. Column 1 is neutral (100% activity). Column 2 contained pin-transferred titration of NDGA (nordihidroguaiaretic acid, Sigma-Aldrich, N 5023, top concentration 10 mM in DMSO, then 1:2 dilution in duplicate). (Dilution factor: 23 nL into 4 uL.) Chromogenic detection reagent (divalent iron/xylenol orange, Fe-XO): 200 uM xylenol orange plus 300 uM ferrous ammonium sulfate prepared freshly in 50 mM sulfuric acid. Assay Steps: Three uL of enzyme were dispensed to 1536-well Greiner black clear bottom plates. Compounds and controls (23 nL) were transferred via Kalypsys PinTool. The plates were incubated for 15 min at room temperature, and then 1 uL of substrate solution was added to start the reaction. After room temperature incubation for 90 minutes, 4 uL of Fe-XO solution was added to each well followed by a short spin (1000 rpm, 15 sec) and the plates were then incubated for 30 min. The absorbance at 405 and 573 nm were measured using ViewLux (Perkin-Elmer) High-throughput CCD imager and absorbance protocol settings. The 573-to-405 absorbance ratio was used to compute reaction progress.

Polyunsaturated fatty acid lipoxygenase ALOX15B (Homo sapiens), sequence (O15296 whole entry, looked up): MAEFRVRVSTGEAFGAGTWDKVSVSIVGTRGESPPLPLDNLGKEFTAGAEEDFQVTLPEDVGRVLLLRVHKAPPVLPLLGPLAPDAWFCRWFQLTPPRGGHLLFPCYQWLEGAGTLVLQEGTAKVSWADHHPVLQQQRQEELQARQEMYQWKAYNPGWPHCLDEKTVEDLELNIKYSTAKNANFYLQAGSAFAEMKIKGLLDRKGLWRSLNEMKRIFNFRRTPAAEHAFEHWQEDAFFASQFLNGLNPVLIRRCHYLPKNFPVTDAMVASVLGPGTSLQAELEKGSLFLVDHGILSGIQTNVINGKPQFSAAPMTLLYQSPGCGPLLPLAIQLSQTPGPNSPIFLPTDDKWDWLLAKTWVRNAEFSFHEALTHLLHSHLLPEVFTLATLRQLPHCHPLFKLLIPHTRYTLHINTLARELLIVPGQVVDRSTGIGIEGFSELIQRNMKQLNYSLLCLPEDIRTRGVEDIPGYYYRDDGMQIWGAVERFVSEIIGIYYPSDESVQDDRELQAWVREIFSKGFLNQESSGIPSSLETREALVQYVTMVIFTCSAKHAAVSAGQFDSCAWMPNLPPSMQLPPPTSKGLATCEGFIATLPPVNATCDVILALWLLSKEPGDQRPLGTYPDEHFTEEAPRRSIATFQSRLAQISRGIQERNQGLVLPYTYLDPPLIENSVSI

| Structure (SMILES) | Potency |
| --- | --- |
| O=C(Nc1nnc(-c2ccco2)s1)C1CCCCC1 | 1 µM (active) |
| CN1CCN(C(c2cccnc2)c2ccc3cccnc3c2O)CC1 (configuration not stated) | inactive |
| Cc1ccc(C)c(NC(=S)NNC(=O)c2csc3c2CCC(C)C3)c1 (configuration not stated) | inactive |
| COc1ccccc1-n1c(SCC(=O)Nc2ccc(C)cc2)nc(O)cc1=O | inactive |
| O=C1C2C3CCCC3=C3CCCC3C2C(=O)N1c1cccc(Cl)c1 (configuration not stated) | inactive |
| O=C(c1ccncc1)N1CCC2(CCCN(Cc3nccs3)C2)CC1 | inactive |
| Cc1ccc(-c2ccc(/C=C3\C(=O)ON=C3c3ccccc3)o2)c([N+](=O)[O-])c1 | 3.16 µM (active) |
| COC(=O)c1ccc(C(=S)N2CCOCC2)cc1 | inactive |
| CCOc1cc(-c2cc(-c3ccc(N)cc3)nc(N)c2C#N)ccc1O | inactive |
| CC(=O)NCCNc1ncncc1-c1ccc(N(C)C)cc1 | inactive |
| Cc1noc(C)c1-c1nc(N(C)Cc2ccco2)c2ccccc2n1 | inactive |
| Clc1ccc(NNc2ccnc3cc(Cl)ccc23)cc1 | inactive |
